“And” between values parts separate entries of the source, which are not always exact repeats. Equal entries are not always repeated. The panel holds about 83,000 compounds, 20% with a hit somewhere; the sample as a whole holds those more often.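 How to read the values: 0–100, growth inhibition (40 = 60% inhibited); 0, no net growth; -100 to 0, cell death (-40 = 40% of starting cells died; -100 = all dead).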 The source made the active and inactive calls. Rule for the calls: active = growth percent below 10; inactive = the rest.

In this assay the test system is MDA-MB-468 breast. Description: NCI-60 one-dose screen, 48 h (100 = growth as untreated, 0 = no growth, -100 = all killed). As to conditions: 10 µM unless noted.
Regarding `Cc1nc(Nc2ccc(Cl)cc2)c2cnn(-c3ccccc3)c2n1`, the growth was 98.3% (inactive).
Under `CC(C)(C)c1ccc(NS(=O)(=O)c2ccc3nc(NC(=O)c4cnccn4)[nH]c3c2)cc1` stands -18.6% (active).
Under `Nc1ccccc1NC(=O)c1ccc(CN2CCC/C(=C\c3ccccn3)C2=O)cc1` stands -6.37% (active); under `O=S(=O)(/N=C1C=C/C(=N\S(=O)(=O)c2ccccc2)c2ccccc2\1)c1ccccc1`, 79.3% (inactive); under `CC(C)(C)[Si](C)(C)OC1[C@@H](COC(N)=O)O[C@@H](n2cnc3c(N)ncnc32)[C@H]1O[Si](C)(C)C(C)(C)C` (some centres not stated), 97.2% (inactive).
Under `CCN(C)c1ccccc1` stands 113% (inactive); under `O=[N+]([O-])c1cccc([I+]c2ccccc2)c1`, 20.2% (inactive).
Consider `COc1cc2ncnc(Nc3ccc(S(=O)(=O)Nc4cc(C)on4)cc3)c2cc1OCCCN1CCN(c2ccc([N+](=O)[O-])cc2)CC1`, for which the growth is 115% (inactive).
As to `Cc1cc(=O)[nH]c(NN=C2CCCC2)n1`, the growth was 116% (inactive).
The same measure for `FC(F)(F)c1ccc(-c2cnc(-c3nn[nH]n3)nc2NC2CCCCCC2)cc1`: 68.5% [50 µM] (inactive); for `COc1ccc(CN2C(=O)OC(C)(COC(C)=O)C2=O)cc1` (configuration not stated): 92.9% (inactive).
Regarding `CCC(O)c1ccccc1` (configuration not stated), the growth is 108% (inactive) and 97.6% (inactive).
As for `O=C(Nc1ccc(Cl)cc1)Nc1ccc(Nc2nncc3ccccc23)cc1`, the growth is 0.165% (active).
The same measure for `COC(C(=O)[C@@H](O)[C@@H](C)O)[C@@H]1Cc2cc3cc(O[C@H]4C[C@@H](O[C@H]5C[C@@H](O)[C@H](O)C(C)O5)[C@H](O)C(C)O4)c(C)c(O)c3c(O)c2C(=O)[C@H]1O[C@H]1C[C@@H](O[C@H]2C[C@@H](O[C@H]3C[C@@H](O)[C@H](OC)C(C)O3)[C@@H](O)C(C)O2)[C@H](O)C(C)O1` (some centres not stated): -60% (active); for `Oc1ccc(C2OCCO2)c2cccnc12`: 62.4% (inactive); for `CCc1cccc(CC)c1NC(=O)c1sc2nc3c(cc2c1N)CCCC3`: 79.3% (inactive).
The same measure for `COc1ccc(C(=O)Cn2c(C(=O)c3ccc(OC)cc3)nc3ccccc32)cc1`: 17% (inactive); for `COc1cc(/C=C/C(=O)c2cc(-c3ccccc3)ccc2O)cc(OC)c1OC`: 58.3% (inactive).
The same measure for `COC1OC(C(O)C(O)CO)C(O)C(O)C1O` (configuration not stated): 101% (inactive).
For the compound `Cc1sc2nc3[nH]/c(=C\c4ccc(Cl)cc4)c(=O)n3c(=O)c2c1C`, the growth is 101% (inactive).
For the compound `COc1ccccc1/C=C\C(=O)c1ccccc1`, the growth is 82.7% (inactive).
On to `COc1ccc(NC(=O)CSc2oc(-c3ccccc3)nc2S(=O)(=O)c2ccc(Cl)cc2)c(OC)c1`, for which the growth is 57.8% (inactive).
Under `CCCCCN1C=C/C(=C\C(=O)N(C)c2ccc(Oc3ccccc3)cc2)c2ccccc21` stands 22.3% (inactive); under `COc1cccc(-c2nc3sccn3c2-c2ccnc(NCCCNS(=O)(=O)c3cccc(F)c3)c2)c1`, 8.57% (active); under `COC(=O)[C@H]1CCCN1C[C@@H](O)CN1C(=O)/C(=C\c2cc(OC)c(OC)c(OC)c2)c2ccccc21`, 111% (inactive).
Turning to `O=C(O)CC1CCN(c2ccc3nnc(Cl)n3n2)CC1`, the growth was 101% (inactive).
Under `Cc1cccc(C)c1NCc1nnc(-c2ccco2)o1` stands 100% (inactive); under `CC1(C)CC[C@]2(C(=O)N3CCNCC3)CC[C@]3(C)C(=CC[C@@H]4[C@@]5(C)CCC(=O)C(C)(C)[C@@H]5CC[C@]43C)[C@@H]2C1`, 105% (inactive); under `CC(=O)Nc1nc(C)c(C(=O)N/N=C/c2cccs2)s1`, 98.8% (inactive).
As for `COc1ccc(-c2cc(-c3cccnc3)nc3sc4c(Cl)nnnc4c23)cc1OC`, the growth is 80.1% (inactive).
As for `Cc1ccc(N)cc1CN1C(=O)c2ccccc2C1=O`, the growth is 107% (inactive).
Under `CN(c1ccc(Br)cc1)S(=O)(=O)c1ccc(-c2cnc(C3CC3)o2)cc1` stands 11.7% (inactive); under `COc1ccc(Oc2nc(Nc3ccc(N4CCOCC4)cc3)ncc2NC(=O)Nc2cc(OC)cc(OC)c2)cc1`, 25.3% (inactive).
`COc1cc2nccc(Oc3ccc(NC(=O)C4(C(=O)Nc5ccc(F)cc5)CC4)cc3)c2cc1Oc1ccc(N)cn1`: the growth was 31.7% (inactive).
Under `Cn1cc(-c2nc(-c3c[nH]c4c(Cl)nccc34)cs2)c2ccccc21` stands 8.74% (active); under `O=[N+]([O-])c1cccc(/C=C/c2ccccn2)c1`, 48.1% (inactive); under `CNC(=O)c1cc(Oc2ccc(NC(=O)Nc3ccc(Cl)c(C(F)(F)F)c3)cc2)ccn1`, -12.8% (active) and 20.5% (inactive).
